Common to all, as to conditions: incubation time: 27 h, anaerobic, 37 °C
The subject of assay [1] is Clostridium sporogenes DSM 1664. Description: growth (OD595) fold change vs plate DMSO controls (fold change (ratio)); higher = more growth. In short, it runs like this:
(§1)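 The reported measure is growth: the fold change against the median of DMSO controls on the plate. Absorbance at 595 nm from anaerobic 96-well mGAM cultures grown for 27 h at 37 °C was blank-subtracted, corrected for background with 20 µM compound solutions in water, and converted to OD with a calibration factor of 5. Fold changes above 1.5 appear as NA, and values are the mean of 2 biological replicates.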

Assay [2] relates to Escherichia coli IAI1. Described as above. The method, boiled down: as §1
Assay [3] deals with Klebsiella aerogenes DSM 30053. The assay is described as above. The method, boiled down: as §1
Assay [4] relates to Ruminococcus gnavus DSM 108212. The assay is described as above. The method, boiled down: as §1
Assay [5] has as its system Klebsiella aerogenes DSM 30053. Put plainly: fold change of Histamine concentration vs plate DMSO controls (fold change (ratio)); higher = more amine produced, active = hit call of the paper (significant change in both replicates, either direction). In short, it runs like this: (§2)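 Amines were quantified by LC–triple-quadrupole MS in dynamic MRM mode against external calibration curves, with drift correction within each batch. The samples were whole anaerobic mGAM cultures of four gut bacterial strains, grown for 27 h at 37 °C in 80 µL wells and extracted with cold acetonitrile/methanol with 0.1% formic acid, then centrifuged. Values are reported as fold change over DMSO controls on the same plate. The mean of 2 biological replicates is given.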

Assay [6] deals with Clostridium sporogenes DSM 1664. Description: fold change of Tryptamine concentration vs plate DMSO controls (fold change (ratio)); higher = more amine produced, active = hit call of the paper (significant change in both replicates, either direction). In short, it runs like this: as §2
Assay [7] has as its system Ruminococcus gnavus DSM 108212. Described as above. The method, boiled down: as §2
Assay [8] deals with Escherichia coli IAI1. Description: fold change of Putrescine concentration vs plate DMSO controls (fold change (ratio)); higher = more amine produced, active = hit call of the paper (significant change in both replicates, either direction). The method, boiled down:
as §2

Assay [9] has as its system Klebsiella aerogenes DSM 30053. Described as above. In short, it runs like this: as §2
Assay [10] relates to Escherichia coli IAI1. Description: fold change of Cadaverine concentration vs plate DMSO controls (fold change (ratio)); higher = more amine produced, active = hit call of the paper (significant change in both replicates, either direction). In short, it runs like this: as §2
In assay [11] the test system is Klebsiella aerogenes DSM 30053. Described as above. The method, boiled down: as §2
For assay [12], the system named is Ruminococcus gnavus DSM 108212. Put plainly: fold change of 2-Phenylethylamine concentration vs plate DMSO controls (fold change (ratio)); higher = more amine produced, active = hit call of the paper (significant change in both replicates, either direction). The method, boiled down:
as §2

Structures are written as SMILES. Where a name gives a salt, the structure may show the parent alone.

On to `Nc1ccn([C@@H]2O[C@H](CO)[C@@H](O)C2(F)F)c(=O)n1` [Gemcitabine] (20 µM), for which the growth is 0.371 in assay [1], 0.338 in assay [2], 0.294 in assay [3] and 0 in assay [4]. The “fold change of Histamine concentration” value in [5] was 1.07 (inactive). In addition, the results for the “fold change of Tryptamine concentration” value in [6] and in assay [7] were 0.969 (inactive) and 0.641 (active), respectively. Also, the “fold change of Putrescine concentration” value was 0.969 (inactive) in assay [8] and 1.01 (inactive) in assay [9]. Besides, the “fold change of Cadaverine concentration” value is 1.02 (inactive) in [10] and 0.999 (inactive) in assay [11]. Further, in assay [12], the “fold change of 2-Phenylethylamine concentration” value was 0.753 (inactive).
As to `CNc1ncnc2c1ncn2[C@@H]1O[C@H](CO)[C@@H](O)[C@H]1O` [N6-methyladenosine] (20 µM), the growth is 1.05 in [1], 0.994 in [2], 1.02 in [3] and 0.955 in [4]. In addition, the “fold change of Histamine concentration” value in assay [5] was 1.03 (inactive). The “fold change of Tryptamine concentration” value in assay [6] is 1.03 (inactive); in assay [7] it was 1.04 (inactive). The “fold change of Putrescine concentration” value in assay [8] is 1 (inactive); in assay [9], 0.992 (inactive). Moreover, the “fold change of Cadaverine concentration” value in [10] is 0.987 (inactive); in assay [11] it was 1 (inactive). The “fold change of 2-Phenylethylamine concentration” value in [12] is 1.01 (inactive).
In the case of `CCC(NC(C)C)C(O)c1ccc(O)c(O)c1` (configuration not stated) [Isoetharine mesylate salt] (20 µM), the growth in assay [1] is 1.13; in assay [2], 1.06; in assay [3] it was 0.99; in assay [4], 0.992. For the same molecule, in [5], the “fold change of Histamine concentration” value was 1 (inactive). The “fold change of Tryptamine concentration” value in assay [6] was 0.966 (inactive); in assay [7], 0.977 (inactive). Further, the results for the “fold change of Putrescine concentration” value in assay [8] and in assay [9] were 1.11 (inactive) and 0.995 (inactive), respectively. Further, the “fold change of Cadaverine concentration” value in assay [10] was 0.987 (inactive); in [11], 0.994 (inactive). Further, the “fold change of 2-Phenylethylamine concentration” value in [12] is 0.92 (inactive).
`CCC(=O)O[C@]1(C(=O)SCF)[C@H](C)C[C@H]2[C@@H]3C[C@H](F)C4=CC(=O)C=C[C@]4(C)[C@@]3(F)[C@@H](O)C[C@@]21C` [Fluticasone propionate] (20 µM): the growth is 0.911 in assay [1], 0.976 in assay [2], 1.03 in assay [3] and 0.998 in assay [4]. Besides, in assay [5], the “fold change of Histamine concentration” value is 1.04 (inactive). Also, the “fold change of Tryptamine concentration” value is 0.989 (inactive) in assay [6] and 0.935 (inactive) in assay [7]. Moreover, the “fold change of Putrescine concentration” value in assay [8] is 0.994 (inactive); in assay [9], 1.01 (inactive). Besides, the “fold change of Cadaverine concentration” value is 0.995 (inactive) in assay [10] and 1.01 (inactive) in assay [11]. Also, the “fold change of 2-Phenylethylamine concentration” value in assay [12] is 0.931 (inactive).
Take `Cc1cc(C(=O)NNCc2ccccc2)no1` [Isocarboxazid] (20 µM): the growth in assay [1] came to 1.17; in assay [2], 1.04; in assay [3], 1.18; in assay [4] it was 0.995. The “fold change of Histamine concentration” value in assay [5] was 0.915 (inactive). Moreover, the “fold change of Tryptamine concentration” value in assay [6] is 1.09 (inactive); in assay [7] it was 1.07 (inactive). Besides, the results for the “fold change of Putrescine concentration” value in assay [8] and in assay [9] were 1.05 (inactive) and 0.987 (inactive), respectively. Besides, the “fold change of Cadaverine concentration” value was 0.983 (inactive) in [10] and 1.02 (inactive) in [11]. Also, the “fold change of 2-Phenylethylamine concentration” value in assay [12] was 1.09 (inactive).
For the molecule `CC(=O)O[C@H]1C[C@@]2(C)[C@@H](C[C@@H](O)[C@H]3[C@@]4(C)CC[C@@H](O)[C@@H](C)[C@@H]4CC[C@@]32C)/C1=C(\CCC=C(C)C)C(=O)O` [Fusidic acid sodium salt] (20 µM), the growth worked out at 0.00767 in assay [1], 1.02 in assay [2], 1.09 in [3] and 0.122 in assay [4]. Also, the “fold change of Histamine concentration” value in [5] is 0.846 (inactive). In addition, the “fold change of Tryptamine concentration” value in assay [6] was 0.0208 (active); in assay [7] it was 0.102 (active). For the same molecule, the figures for the “fold change of Putrescine concentration” value in [8] and in assay [9] were 0.913 (inactive) and 0.963 (inactive), respectively. Besides, the “fold change of Cadaverine concentration” value in assay [10] was 1 (inactive); in assay [11], 1.02 (inactive). In addition, in assay [12], the “fold change of 2-Phenylethylamine concentration” value is 0.106 (active).

For the origin of these results see the supplement of paper PMC12494721.
